This note sets out measurements from PubChem BioAssay AID540356 (Broad Institute, 2011).

In all, about 2,500 compounds went through this assay and about 360 (14%) were called active.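 The calls were made as follows: active = signal-lowering compounds whose fitted half-maximal concentration AC50 is no higher than ten times their top tested concentration; inconclusive = flat curve with 30 to 70% inhibition, or poor fit; inactive = flat within 30%, signal increase, or AC50 above limit.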 Only a sample is shown.

A short description of the test: HRP/luminol detection interference without ALR, dose response, artefact control for ALR inhibitor project, biochemical, luminescence, no ALR or DTT, cherry-pick (AID 540356).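 As to activity change, negative = inhibition: 0% = median of neutral control wells and -100% = median of quercitin 100 µM wells.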 The settings on record: HRP/H2O2 luminol luminescence counterscreen; series mostly up to 10 µM; activity change, negative = inhibition: at the top concentration. (In general: The purpose of a counterscreen is to sort out artefacts and off-target activity.)
As for `O=C(c1ccc2c(c1)OCO2)N1CCN(c2ccccc2)CC1`, the “activity change, negative = inhibition” value is 0.839% (inactive).
For `COc1cc(/C=N/NC(=O)C2C3CCCCC32C)cc(Br)c1O` (stereo not given), the “activity change, negative = inhibition” value was -9.25% (inactive).
Same read-out and setting: to `CSCC[C@H](NC(=O)N1CCn2c1nc1ccccc12)C(=O)NC1CCCCC1` belongs 0.885% (inactive); to `Clc1nnc(N2CCCCC2)c2ccccc12`, -0.603% (inactive).
Consider `Cc1c(Br)c(=O)oc2c(Br)c(O)c(O)cc12`, for which the AC50 was 7.79 µM (active).
In the case of `C=CCn1c(-c2ccc(N)cc2)nc2ccccc21`, the “activity change, negative = inhibition” value is -1.15% (inactive).
As for `CC(=O)NC(C)C(c1cccs1)N1CCN(c2ccccc2)CC1` (stereo not given), the “activity change, negative = inhibition” value was -0.36% (inactive).
As to `O=C(NNc1nc2ccccc2s1)c1ccccc1F`, the AC50 was 5.35 µM (active).
Regarding `COc1ccc(N2CCN(C(=O)c3ccc(SC)cc3OC)CC2)cc1`, the “activity change, negative = inhibition” value is 0.908% (inactive).
Consider `CCn1c(-c2cc(OC)c(OC)c(OC)c2)n[nH]c1=S`, for which the “activity change, negative = inhibition” value was -10.3% (inactive).
For the compound `COc1ccc(C2=CSC3=NNC4(CCCCC4)NN23)cc1`, the “activity change, negative = inhibition” value was -0.282% (inactive).
On the same count and under the same terms, to `Cc1csc(/C(=N/OC(=O)c2ccco2)C(N)=O)n1` belongs -4.37% (inactive); to `COc1ccc(S(=O)(=O)N/N=C(/C)c2ccncc2)c(OC)c1`, -4.06% (inactive).
For `O=C(CC(=O)N/N=C/c1ccc(O)cc1)N/N=C/c1ccc(O)cc1`, the half-maximal activity concentration (AC50) was 2.72 µM (active).
In the case of `Cc1occc1C(=O)N1CCCC(Nc2ccc(C(C)C)cc2)C1` (stereo not given), the “activity change, negative = inhibition” value is -3.64% (inactive).
Turning to `O=C(CN1C(=O)CCC1=O)NNc1ccc2ccccc2c1`, the AC50 is 0.0915 µM (active).
For the compound `Oc1ccc(/C=N/n2c(COc3ccccc3)n[nH]c2=S)cc1O`, the “activity change, negative = inhibition” value was -17.1% (inactive).
On to `O=C(NNc1nc2cc3c(cc2s1)OCO3)c1ccccc1`, for which the “activity change, negative = inhibition” value is -0.28% (inactive).
Take `S=c1[nH]nc(-c2ccco2)n1C1CCCCC1`: the “activity change, negative = inhibition” value is -1.24% (inactive).
Same read-out and setting: the same measure for `Cc1ccc(NC2CCCN(C(=O)c3cc4ncccn4n3)C2)cc1C` (stereo not given): -0.727% (inactive); for `O=C(CCN1CCN(C(c2ccccc2)c2ccccc2)CC1)N/N=C/c1ccc(O)cc1`: -4.67% (inactive); for `O=C1CCC(=O)N1CNc1ccc(Oc2ccccc2)cc1`: 0.862% (inactive).
On the same count and under the same terms, to `Oc1c(Cl)cc(Cl)cc1CNc1ccc(Br)cn1` belongs -1.14% (inactive); to `Cc1cc(C(=O)N2CCCC(Nc3ccc(C(C)C)cc3)C2)nn1C` (stereo not given), -3.19% (inactive).
Still for that read-out and setting: to `O=C(NC1CCCCC1)N1CCN(c2ccc(Cl)cc2)CC1` belongs -0.46% (inactive); to `Cc1ccc(Nc2c(-c3ccccc3O)nc3cnccn23)cc1`, 0.898% (inactive).
Consider `COc1ccc(OC)c(CNc2ccc3c(c2)nc(C)n3C)c1`, for which the “activity change, negative = inhibition” value was -7.25% (inactive).
The same measure, in the same setting: to `Brc1ccc(CN2CCN(c3ccccc3)CC2)o1` belongs -0.297% (inactive).
The same measure, in the same setting: the same measure for `CC(C)c1ccc(NC2CCCN(C(=O)c3cscn3)C2)cc1` (stereo not given): -3.5% (inactive).
On the same count and under the same terms, the same measure for `CCN(CC)c1ccc(CNc2ccc3c(c2)ncn3CC)cc1`: -4.04% (inactive); for `O=c1oc2ccccc2cc1-c1ccc(O)cc1`: -10.8% (inactive); for `Nc1ccc(-c2nc3cc(N)ccc3o2)cc1`: -2.98% (inactive).
With `Nc1nc(-c2c[nH]c3ccccc23)cs1`, the “activity change, negative = inhibition” value was -0.944% (inactive).
As for `O=C1CCCN1CCCNc1ncnc2c1[nH]c1ccc(Cl)cc12`, the “activity change, negative = inhibition” value was -0.822% (inactive).
The same measure, in the same setting: to `CCn1c(-c2ccc(Cl)cc2)n[nH]c1=S` belongs -8.41% (inactive).
For the compound `O=C(NCc1ccccn1)c1ccc2c(c1)N(Cc1ccccc1)CCS2`, the “activity change, negative = inhibition” value was 0.248% (inactive).
The same measure, in the same setting: the same measure for `Cc1ccc2c(C)c(C(=O)Nc3ccc(S(=O)(=O)Nc4onc(C)c4C)cc3)oc2c1`: -6.98% (inactive); for `COc1ccccc1-n1cnc2cc(NCc3ccccc3O)ccc21`: -0.965% (inactive).
Same read-out and setting: the same measure for `COc1ccc(/C=N\NC(=O)CCN2CCN(c3ccccc3)CC2)cc1OC`: 0.672% (inactive).
As to `Cc1nc2ccc(-c3nc4ccc(N)cc4[nH]3)cc2[nH]1`, the AC50 is 4.68 µM (active).
The same measure, in the same setting: the same measure for `Nc1[nH]c(N=NC(=O)c2ccc(F)cc2)c2ccccc12`: > 10 µM (inactive).
Regarding `Nc1cccc(C(=O)Nc2ccc3nc(-c4cccnc4)[nH]c3c2)c1`, the “activity change, negative = inhibition” value is -4.09% (inactive).
The same measure, in the same setting: to `Nn1c(Nc2ccccc2)nc2sc3c(c2c1=O)CCCC3` belongs -4.23% (inactive); to `O=C1CC(=O)N(c2ccccc2)N1c1ccccc1`, -4.55% (inactive).
On to `O=c1/c(=C/c2ccc(O)cc2)sc2n1CCCN=2`, for which the AC50 was 9.71 µM (active).
As for `Cc1ccc(C(=O)Nc2cccc([N+](=O)[O-])c2)cc1S(=O)(=O)Nc1ccc(C(=O)O)cc1`, the “activity change, negative = inhibition” value was -1.41% (inactive).
Regarding `CC(=O)N1CCN(c2ccc(NCc3ccccc3)cc2)CC1`, the AC50 was 8.41 µM (active).
`Cc1nc(SCc2cccnc2)[nH]c(=O)c1C`: the “activity change, negative = inhibition” value is 1.87% (inactive).
Still for that read-out and setting: to `O=C(CN1CCN(c2ccccc2)CC1)Nc1ccccc1Cl` belongs -0.658% (inactive); to `Cc1cc(C)nc(Sc2c(C)nn(-c3ccccc3)c2C)n1`, -0.742% (inactive).
`O=C(CN1CCN(c2ccc(O)cc2)CC1)Nc1ccc(S(=O)(=O)N2CCCC2)cc1`: the “activity change, negative = inhibition” value is -5.81% (inactive).
Turning to `Cc1ccc(S(=O)(=O)Nc2cc(C)c(O)cc2C)cc1`, the “activity change, negative = inhibition” value was -3.78% (inactive).
Same read-out and setting: the same measure for `CC(C)=NNc1nc(-c2ccccc2)cs1`: 16.3% (inactive); for `Cc1cc(N)n2ncc(-c3ccccc3)c2n1`: -0.253% (inactive); for `CC(=O)Nc1ccc(-c2csc(NNC(=O)c3ccccc3)n2)cc1`: 3.23% (inactive).
For `O=C(NNc1ccc(O)cc1)c1ccc(Br)cc1`, the AC50 is 9.05 µM (active).
On to `COc1cccc(-c2noc(Cn3nc(C)c([N+](=O)[O-])c3C)n2)c1`, for which the “activity change, negative = inhibition” value was -1.36% (inactive).
On to `CCN(CC)c1ccc(NC(=O)CN2CCN(c3nc(C)cc(C)n3)CC2)cc1`, for which the “activity change, negative = inhibition” value is -15.6% (inactive).
On the same count and under the same terms, the same measure for `COc1cc(/C=N/Nc2ccccc2)ccc1O`: -7.74% (inactive); for `NNc1nc2ccc(F)cc2s1`: 2.12% (inactive).
Still for that read-out and setting: the same measure for `FC(F)(F)c1ccc(-c2nc(=S)[nH][nH]2)cc1`: -5% (inactive); for `COc1ccc(Cc2nc3ccccc3n2CC(=O)N/N=C/c2ccc(O)cc2)cc1OC`: -5.93% (inactive); for `Cc1cc(N2CCN(c3ccccc3)CC2)n2ncnc2n1`: -4.68% (inactive).
The same measure, in the same setting: to `Cc1ccc(NC2CCCN(C(=O)CCc3scnc3C)C2)cc1C` (stereo not given) belongs -3.85% (inactive); to `O=C(N/N=C/c1cccc(O)c1)N/N=C/c1cccc(O)c1`, -15% (inactive); to `O=C(Nc1nc(-c2ccccc2)ns1)c1cccs1`, 0.554% (inactive).
Consider `COc1cc(/C=N/NC(=O)c2nc3ccccn3c2C)cc(OC)c1O`, for which the “activity change, negative = inhibition” value is -5.24% (inactive).
As to `COc1cc(/C=N/NC(=O)CCN2CCCCC2)ccc1O`, the AC50 was 8.16 µM (active).
On to `O=C(O)C(c1ccccc1)N1C(=O)/C(=C\c2ccc(O)c(O)c2)SC1=S` (stereo not given), for which the AC50 is 5 µM (active).
On to `Cc1ccc(Nc2c(-c3ccccc3O)nc3ncccn23)cc1`, for which the “activity change, negative = inhibition” value is -0.343% (inactive).
The same measure, in the same setting: to `COc1cc(OC)cc(-c2cn[nH]c2N)c1` belongs 0.221% (inactive); to `NNC(=O)c1cccc(COc2ccccc2Br)c1`, 2.34% (inactive).
For the compound `COc1ccc(Br)cc1C(=O)Nc1ccc(O)cc1`, the “activity change, negative = inhibition” value is -12.1% (inactive).
With `Cc1ccc(C(=O)NCCSc2snnc2C)cc1`, the “activity change, negative = inhibition” value is 7.72% (inactive).
Still for that read-out and setting: the same measure for `Nc1cccc(CCc2ccncc2)c1`: -1% (inactive).

As usually defined, the AC50 is the midpoint of the concentration-response curve, whichever way the signal moves.
